The campaign covered roughly 85,000 compounds. About 440 (0.52%) showed an effect of 50% or more. This is one part of a sample in which strong results are shown more often than they occur.
Assay: In vitro enzyme assay to detect hydrolysis of chlorophenol red-beta-D-[…] directly proportional to the number of Toxoplasma stably expressing beta-galactosidase
Assay type: functional, organism-based, Toxoplasma gondii
Parameters: scale not given: in the data most compounds retested in dose-response had high values

| Structure (SMILES) | Percent Effect (50 µM) [%] | Percent Effect (10 µM) [%] |
| --- | --- | --- |
| CCOc1ccccc1C(=O)N1CCC(N)CC1 | 9.165 |  |
| CC(C)S(=O)(=O)N(C)C(=O)c1cc(Br)c2c(c1)OCO2 | 10.61 |  |
| COc1cccc(CNCC2CN(C)CCO2)c1 (centres undefined) |  | -20.59 |
| N#Cc1cc(F)c(S(=O)(=O)NCCN)c(F)c1 | -7.913 |  |
| CCC(CNC(=O)c1ccoc1)N1CCCC1 (centres undefined) | 9.191 |  |
| CN(CC(N)=O)Cc1cccc(C#N)c1 | -4.421 |  |
| CCC(CNc1ncnc2oc(C)nc12)Cc1ccccc1 (centres undefined) |  | -4.784 |
| NS(=O)(=O)CC1CCN(C(=O)Nc2ccccc2)CC1 | 13.92 |  |
| N#CCC(=O)Nc1ccccc1I | 0.5556 |  |
| CCCN1CCC(Cc2noc(C3CCNC3)n2)CC1 (centres undefined) | 2.055 |  |
| CNC(=O)CS(=O)(=O)Cc1cc(=O)n(C)c(=O)n1C | 9.101 |  |
| COc1ccnc(N2CCC(F)(CO)C2)n1 (centres undefined) | 3.064 |  |
| CCc1nc(NCCCn2cccn2)c2c(n1)c(C)nn2CC |  | 14.75 |
| Nc1ncccc1C(=O)NCc1cccc(Cl)c1 |  | 10.41 |
| CC1CCN(C(=O)Cn2cncc(Br)c2=O)CC1 | 8.773 |  |
| Cc1nc(C2(O)CCCNCC2)sc1CCOc1ccc(Cl)cc1.Cl (centres undefined) |  | 66.18 |
| Cn1cc(Br)c(CO)n1 | 1.484 |  |
| NC(=O)NC(=O)CSc1ncccn1 | -2.425 |  |
| CCOCC(O)CN(C)Cc1cccc(C(N)=O)c1 (centres undefined) | -13.39 |  |
| Cc1cc(C(=O)NCCc2noc(C3CC3)n2)nn1C | 97.7 |  |

| Structure (SMILES) | Percent Effect (50 µM) [%] | Percent Effect (10 µM) [%] |
| --- | --- | --- |
| CN(Cc1ccccc1)C1(C(=O)O)Cc2ccccc2C1 |  | -0.5507 |
| CCCc1nc2c(c(C)c(C)n2Cc2ccncc2)c(N)c1CC |  | -0.599 |
| COc1c(C(=O)NCc2cnn(C)c2C)nnn1Cc1ccccc1 |  | 65.52 |
| OC1(Cc2ccccc2F)CCNCC1 | -5.436 |  |
| Cc1cnc(NCC(O)CN2CCCCC2)nc1 (centres undefined) | -5.965 |  |
| CCn1ccnc1C1CCN(CC(=O)N(C)C)CC1 | 16.85 |  |
| COc1ccc(NC(=O)c2ccc(Br)cn2)cc1CO | -27.31 |  |
| N[C@@H]1CC[C@H](C(=O)NCc2csc(N3CCCC3)n2)C1 | 62.86 |  |
| CN(C)CC1CNCCO1 (centres undefined) | -14.23 |  |
| Cc1ccc2c(c1)C(=O)NCC2 | -9.759 |  |
| O=C([C@@H]1CCCN1)N1CCCC1c1cccnc1 (some centres undefined) | -9.249 |  |
| Cc1[nH]/c(=N\C(=O)c2csc(NC3CC3)n2)sc1C |  | -0.3064 |
| Cn1nnnc1SCCNC(=O)c1cc(Cl)ccc1F | 98.81 |  |
| CCn1ccnc1C1CCCN(CCC(N)=O)C1 (centres undefined) | 24 |  |
| COc1ccc(CN(C)C(=O)CCNC(C)=O)cc1F | -5.409 |  |
| O=C([C@@H]1CCO[C@@H]2CCN(CC3CC3)C[C@H]21)N1CCCC1 |  | -7.409 |
| CCc1nc(NCC(=O)N2CCOCC2)c2c(n1)c(C)nn2CC |  | -2.271 |
| CC(C)(C)OC(=O)N(CCNS(=O)(=O)N1CCOCC1)C1CC1 |  | -6.418 |
| O=C(O)C1CCCN1c1nc(-c2ccc(Cl)c(Cl)c2)cc(C(F)(F)F)n1 (centres undefined) |  | 13.78 |
| OC1CCCN(CCOc2ccccc2)C1 (centres undefined) | 1.087 |  |

| Structure (SMILES) | Percent Effect (50 µM) [%] | Percent Effect (10 µM) [%] |
| --- | --- | --- |
| c1cncc(CCNCc2cccc3c2OCCO3)c1 | -5.823 |  |
| N#Cc1cccc(CS(=O)(=O)NC(Cc2ccccc2)C(N)=O)c1 (centres undefined) |  | -7.673 |
| Cc1oc(-c2ccoc2)nc1CN1CCCCC1CCc1ccccc1 (centres undefined) |  | -14.19 |
| O=C(Nc1nccs1)c1csc(NC2CCCC2)n1 |  | 94.63 |
| COCCNC(=O)Nc1cc(Cl)ccc1OC | 51.47 |  |
| NC(=O)c1cncc(-c2ccc(F)cc2Cl)c1 | 3.051 |  |
| CCC(C)NC(=O)c1cnn(-c2ccccc2)c1 (centres undefined) | -7.328 |  |
| Cc1ccc(CN(CCCn2ccnc2)Cc2c[nH]cn2)s1.O=C(O)CC(O)(CC(=O)O)C(=O)O |  | 27.23 |
| O=C([C@@H]1CCO[C@@H]2CCN(CC3CC3)C[C@H]21)N1CCCCO1 |  | 96.45 |
| CC(C)NC(=O)C1CN(C(=O)Cc2ccccc2)CC12CCOCC2 (centres undefined) |  | 0.09588 |
| CN1CCCC1CCSCC(=O)Nc1ccccn1 (centres undefined) | 5.261 |  |
| NCCC(=O)N1CCCC1Cc1cccc(F)c1 (centres undefined) | -2.968 |  |
| C1CC(C2CNC2)CCO1 | 67.45 |  |
| CCOC(=O)NC1CCC(NC(=O)C2CCC2)CC1 (centres undefined) | 0.5853 |  |
| CCn1cc(C(=O)NCc2ccc(CNC)cc2)cn1 | -1.69 |  |
| Nc1nnc(SCc2ccc(Cl)s2)[nH]1 | 56.64 |  |
| CC(N)CCNS(=O)(=O)c1ccccc1 (centres undefined) | -13.24 |  |
| CCCS(=O)(=O)N1CCC(CC(=O)NC)CC1 | -1.732 |  |
| COCCNC(=O)NC(C)CCc1ccc(O)cc1 (centres undefined) | -3.348 |  |
